Laboratory results taken from PubChem BioAssay (NCATS).
Calls of active or inactive are those of the source. The call rests on the fitted dose curve; in most records, active means well fitted activation curve with a large enough effect; inconclusive means small, poorly fitted or top-dose-only effect; inactive means flat fitted curve, though single readings scatter.

test: Cellular Toxicity (caspase-3) Mesangial (AID 660); conditions: mesangial cells, normalized: DMSO 0%, 100 µM tamoxifen 100%; series mostly up to 91.7 µM;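 further: combined caspase 3 and 7 activity read by Caspase-Glo luminescence; cells exposed to compound for 16 h before the caspase read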
Source text: NIH Chemical Genomics Center [NCGC]
NIH Molecular Libraries Screening Centers Network [MLSCN]
National Institutes of Environmental Health Sciences [NIEHS]
National Toxicology Program [NTP]
We have developed a 1536-well cell-based assay for quantitative high throughput screening (qHTS) against a number of cell lines to determine in vitro caspase 3/7 of small molecules. This particular assay uses the mesangial cell line which is derived from normal human renal glomeruli.
NCGC Assay Protocol Summary:
The Caspase-Glo 3/7 assay (Promega) is a homogeneous method to measure caspase-3 and caspase-7 activities in cultured cells. The quantitation of caspase 3/7 activity is based on the cleavage of a peptide-aminoluciferin substrate. After caspase cleaves the substrate the free aminoluciferin is liberated and serves as the substrate of luciferase, which generates the light. The luminescent signal is proportional to amount of caspase 3/7 activity present.
Using the Caspase-Glo 3/7 assay, the amount of caspase 3/7 activity was measured in the mesangial cell line with complete culture medium following compound treatment for 16 hours. The assay was performed in opaque white 1536-well plates. In the screen, tamoxifen and doxorubicin were used as positive controls. Library compounds were measured for their ability to cause the activation of caspase 3/7 in the cell line, as reflected by an increase in luminescence signal, in a concentration-dependent manner. Data were normalized to the controls for basal activity (DMSO only) and 100% stimulation (100 uM tamoxifen). AC50 values were determined from concentration-response data modeled with the standard Hill equation.
qHTS protocol for caspase 3/7 assay in mesangial cell line
[Step] [Parameter] [Value] [Description]
1. Reagent; 5 uL; 1000 mesangial cells/well
2. Time; 5 hr; 37 °C incubation
4. Controls; 23 nL; Tamoxifen 0.23 uM to 100 uM & doxorubicin 7.0 pM to 100 uM
5. Time; 16 hr; 37 °C incubation
6. Reagent; 5 uL; Caspase-Glo 3/7 reagent
7. Time; 20 min; Room Temperature
8. Detection; Luminescence; Viewlux plate reader
Keywords: caspase 3/7, apoptosis, mesangial cell line, luminescence, NTPHTS, NTPHTS_NCGC, NIEHS, EPA, DSSTox, MLSMR, MLSCN, NIH Roadmap, qHTS, NCGC

Compound | outcome
C=CC(N)=O | inactive
C=CCc1ccc(OC)cc1 | inactive
c1ccc(N=Nc2ccccc2)cc1 | inactive
CCCCOC(=O)c1ccccc1C(=O)OCCCC | inactive
O=NN(c1ccccc1)c1ccccc1 | inactive
C=CCc1ccc2c(c1)OCO2 | inactive
Cc1cccc(C#N)c1 | inactive
CCOCN(C(=O)CCl)c1c(C)cccc1CC | inactive
NC(=S)Nc1ccccc1 | inactive
COc1ccc(N)cc1 | inactive
Brc1ccccc1 | inactive
C/C=C/c1ccc2c(c1)OCO2 | inactive
CCOc1ccc(N)cc1 | inactive
BrCCBr | inactive
CC(C)(C)OO | inactive
CCCCOCCOP(=O)(OCCOCCCC)OCCOCCCC | inactive
O=[N+]([O-])c1ccc(Cl)c(Cl)c1 | inactive
OCC1CO1 (stereo not given) | inactive
C1CCC2CCCCC2C1 (stereo not given) | inactive
ClC(Cl)=C(Cl)Cl | inactive

Compound | outcome
CC(C)(C)OOC(C)(C)C | inactive
ClC1=C(Cl)C2(Cl)C3C(Cl)C=CC3C1(Cl)C2(Cl)Cl (stereo not given) | inactive
ClC1=C(Cl)C2(Cl)C3C4CC(C5OC45)C3C1(Cl)C2(Cl)Cl (stereo not given) | inactive
CCCOC(=O)c1ccccc1C(=O)OCCC | inactive
Nc1c(Cl)c(Cl)nc(C(=O)O)c1Cl | inactive
Oc1ccc(Cl)cc1Cl | inactive
O=NN(CCO)CCO | inactive
CCCC(=O)Cl | inactive
C=C(C)C#N | inactive
N#CCCCl | inactive
Cc1ccc([N+](=O)[O-])cc1C | inactive
Brc1ccc(Oc2cc(Br)c(Br)cc2Br)c(Br)c1 | inactive
CC(Cl)Cl | inactive
ClCBr | inactive
CNC(=O)O/N=C/C(C)(C)SC | inactive
CC(C)(c1ccccc1)c1ccc(O)cc1 | inactive
Cc1cccc([N+](=O)[O-])c1 | inactive
c1nc[nH]n1 | inactive
c1ccc(-c2ccccc2)cc1 | inactive
C[C@]12CC[C@H]3[C@@H](CCC4=CC(=O)CC[C@@]43C)[C@@H]1CC[C@@H]2O | inactive
